Results from PubChem BioAssay (NCI).
Compounds without any hit were thinned out: in the full panel of roughly 83,000, 20% have a hit.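 In brief: 96-well plates, 48 h treatment, single concentration, percent growth endpoint.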 Values without a mark were called inactive. Activity calls are given as the source filed them. How the source made its calls: active means growth percent below 10; inactive means the rest.

Experiments:
Test in all cases: NCI-60 one-dose screen, 48 h (100 = growth as untreated, 0 = no growth, -100 = all killed)
Details in all cases: 10 µM unless noted
[1] = test system: RPMI-8226 leukemia
[2] = test system: OVCAR-8 ovarian
[3] = test system: OVCAR-5 ovarian
[4] = test system: OVCAR-4 ovarian
[5] = test system: SK-OV-3 ovarian
[6] = test system: IGROV1 ovarian
[7] = test system: OVCAR-3 ovarian
[8] = test system: HS 578T breast
[9] = test system: NCI/ADR-RES ovarian
[10] = test system: T-47D breast

Structure (SMILES) | growth [1] | growth [2] | growth [3] | growth [4] | growth [5] | growth [6] | growth [7] | growth [8] | growth [9] | growth [10]
COc1ccccc1[C@H]1c2[nH]c3ccccc3c2C[C@H]2C(=O)N(CCCCCCC(=O)NO)CC(=O)N12 | -1.71% (active) | 36.9% | 26.4% | 58.1% | 61.7% | 41.1% | 48.2% | 53.6% | 72.4% | 18.2%
Oc1ccccc1C=Nc1ccccc1N=Cc1ccccc1O.[Cu+2] | 19.1% | 15.1% | 103% | 35.5% | 76% | 55.5% | 71.7% | 137% | 20.2% | 20.2%
CC(=O)c1nc2ccccc2n1CCn1cc(CC(N)C(=O)O)c2ccccc21 (stereo not given) | 90% | 99% | 96.9% | 98.8% | 108% | 99.1% | 108% | 109% | 97.5% | 106%
CN(C)c1nc(-c2ccco2)n2nc(-c3ccco3)cc2n1 | 65.1% | 92.8% | 108% | 80.1% | 98.7% | 72.4% | 92.9% | 78.1% | 90.7% | 38%
CCOc1ccccc1C(=O)OCC(=O)Nc1cccc(S(=O)(=O)N(C)C)c1 | 85.8% | 92.9% | 94.9% | 95.2% | 129% | 98.5% | 126% | 95.3% | 96.8% | 66.5%
Clc1ccc([C@@H]2C[C@@H]3Cc4cc(Br)c5ccccc5c4N2O3)c(Cl)c1 | 89.3% | 98.3% | 101% | 84.7% | 79.5% | 79.4% | 41.6% | 92.3% | 55.5% | 96.9%
CCN1C2=C(SC(=S)C1=C1SC(C(=O)OC)=C(C(=O)OC)S1)SC(=Nc1ccc(OC)cc1)C2=O | -13.4% (active) | -21.7% (active) | -24.6% (active) | 5.88% (active) | 61% | -58.3% (active) | -61% (active) | 26.2% | -12.2% (active) | 12.7%
COc1ccc(/C=N\Nc2ccc([N+](=O)[O-])cn2)cc1OC | 40% | 14.6% | 22.2% | -56.6% (active) | 36.8% | 23.2% | 47% | 47.8% | 65% | -7.26% (active)
Cc1ccc(NC(=O)COC(=O)c2ccc(S(=O)(=O)N3CCCCCC3)cc2)cc1 | 97.6% | 98.8% | 84% | 105% | 79.4% | 101% | 106% | 113% | 105% | 5.22% (active)
Nc1ccc(C2=Nc3cccc4cccc(c34)S2)cc1 | 81.8% | 93.6% | 73.2% | 85.3% | 103% | 67.5% | 87.9% | 92.2% | 107% | 8.57% (active)
CCCCn1c(Cc2ccc(Cl)cc2)nc2cc(OC)c(OC)cc2c1=O | 23.4% | 70.1% | 93.5% | 71.1% | 187% | 69.9% | 80.9% | 114% | 75.7% | 101%
O=C(Nc1ccccc1Cl)c1cnc2ccc(C3CCNCC3)cn12 | 108% | 65.5% | 30.8% | 101% | 40.3% | -50.5% (active) | 62.2% | 9.47% (active) | 90.5% | 51.8%
O=C(Nc1nc2ccccc2s1)c1cc(-c2ccc(F)cc2)n2nc(-c3ccccc3)cc2n1 | 50.9% | 56.1% | 64.7% | -24.7% (active) | 35% | 78% | 20.3% | 59.7% | 61.8% | 45.4%
COc1ccc(-c2cn(-c3ccccc3)c(-c3ccccc3)n2)cc1OC | 25.8% | 75.3% | 119% | 67.3% | 209% | 83.7% | 37.2% | 103% | 86.2% | 131%
COc1ccc(C(=O)C(C)Br)cc1OC (stereo not given) | 85.5% | 88.3% | 84.7% | 84% | 115% | 76.5% | 61.5% | 95.2% | 96.1% | 82.6%
COc1cc(C2=NN(C(C)=O)C(c3ccc(OC(C)=O)cc3OC(C)=O)O2)c(OC(C)=O)c2ccccc12 (stereo not given) | 8.23% (active) | 8.46% (active) | 54% | 21.1% | 20.1% | 21.7% | 20.5% | 56.7% | 11.7% | 11.3%
O=c1ccn(C2CCCO2)c(=O)[nH]1 (stereo not given) | 108% | 102% | 111% | 119% | 112% | 114% | 115% | 112% | 110% | 105%
CCN(CC)CCOc1ccccc1-n1c(C)ccc1-c1ccccc1 | 63.2% | 97.5% | 101% | 106% | 99.5% | 71.4% | 78.9% | 82.5% | 85.4% | 91.9%
S=c1[nH]nc2sc3ccccc3n12 | 105% | 107% | 108% | 103% | 109% | 96.9% | 119% | 114% | 112% | 101%
CSc1nc2c(c(=O)n1C)C(c1ccccc1)C1=C(N2)/C(=C/c2ccccc2)CCC1 (stereo not given) | 39.5% | 63.7% | 113% | 68.3% | 107% | 47.2% | 52.8% | 61% | 38.3% | 57%
